Screening data (PubChem BioAssay)
HCV inh: inhibitors of hepatitis C virus infection; Huh7.5.1 HCVcc-Cre infection, luciferase reporter, 44 h; Potency, µM (highest dose often 41.8 µM), for inactives: at the top dose activity change, negative = inhibition, actives largely listed as inhibitors; hit rate 3.4% among 340,000; active = well fitted inhibition curve with a large enough effect; inconclusive = small, poorly fitted or top-dose-only effect, or another doubt; inactive = no such curve, though single readings can be large or run the other way; also: potency is read from the fitted curve at half-maximal effect
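Infectious HCVcc-Cre (~0.5 moi) was added to cells just after compound, with cells seeded 4 h earlier at 1,000 per well. Luciferase activity after 44 h culture reported infection; substrate was incubated 15 min at room temperature before reading.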
HCMV antiviral: blocks human cytomegalovirus replication. AID 1259415. HFF cells, HCMV-luciferase reporter, 72 h; active compounds read low. hit rate 4.5% among 410,000. activity change, negative = inhibition, % at 57.5 µM; in the data active = activity change below about -60%; inconclusive = no clear call, values can overlap the other calls; inactive = above about -39%
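Two-dose cell screen: HFF monolayers treated with compounds and infected with luciferase-expressing HCMV at 1 PFU/cell, 72 h at 37C, then lysed for luciferase measurement.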
VACV Venus inh: vaccinia inhibition (Venus reporter) | AID 720580 | Potency, µM (highest dose often 36.5 µM), for inactives: top-dose activity change, negative = inhibition, most hits filed as inhibitors | hit rate 0.46% among 330,000 | Vaccinia virus Venus reporter expression, fluorescence; calls by dose curve; tested in A549 cells; also: potency is read from the fitted curve at half-maximal effect; nearly all actives have a fitted effect of over 30% in size
LASV entry inh: Lassa virus entry inhibition. hit rate 1.2% among 300,000. Lassa virus pseudotype entry inhibition, cell reporter. AID 540256. Potency, µM (series often up to 37.9 µM), inactives show at the highest dose activity change, negative = inhibition, actives largely listed as inhibitors; calls by dose curve; tested in HEK293 cells; also: potency is read from the fitted curve at half-maximal effect; nearly all actives have a fitted effect of over 50% in size
Marburg entry inh: blocks Marburg virus binding to or entry into cells | Marburg virus pseudotyped entry inhibition, cell reporter | hit rate 1.8% among 300,000 | Potency, µM (series often up to 37.8 µM), inactives show at the top dose activity change, negative = inhibition, actives largely listed as inhibitors | AID 540276; calls by dose curve; tested in HEK293 cells; also: potency is read from the fitted curve at half-maximal effect
Vaccinia mCherry: vaccinia inhibition (mCherry reporter). Vaccinia virus mCherry reporter infection, fluorescence. Potency, µM (top dose mostly 36.5 µM), for the others: at the highest dose activity change, negative = inhibition, hits mostly inhibitors. hit rate 0.63% among 310,000; calls by dose curve; tested in A549 cells; also: potency is read from the fitted curve at half-maximal effect; nearly all actives have a fitted effect of over 35% in size
An asterisk follows results filed as active; i = inactive; ? = inconclusive; . = no result given; + = active, no number; ! = not active in a repeat; [ ] = remark or other dose. A selection: hits, their analogues and other compounds. The true share with any hit is near 7.8%. % is scaled to controls: 0 for no effect and ±100 for the full control effect.

SMILES	HCV inh	HCMV antiviral	VACV Venus inh	LASV entry inh	Marburg entry inh	Vaccinia mCherry
Cc1cc2cc(C)c3nnc(SCC(=O)NCc4ccco4)n3c2cc1C	-30%	-79*	-22%	-13%	?	-24%
COC(=O)Cc1ccc(NC(=O)c2ccc(C(C)(C)C)cc2)cc1	2.5µM*	-93*	.	6.5µM*	?	.
CC(=O)Nc1c(I)c(C(=O)O)c(I)c(N(C)C(C)=O)c1I	.	16	.	.	.	.
CCOC(=O)C1(C)C=C(Nc2cccc(C(=O)O)c2)C(=O)N1c1cccc(C(=O)O)c1 (stereo not drawn)	.	0	0%	3%[46.1 µM]	20%[46.1 µM]	-10%
N=c1c2c(n(Cc3ccc(F)cc3)c3c1CCC3)CCC2	8%	-100*	-29%	-56%	?	-29%
C=CCOc1c(Cl)cc(C(=S)N2CCCC2)cc1OCC	?	-76*	-26%	?	-8%	?
O=[N+]([O-])c1ccc(-c2nc(Cl)c3c(n2)CCCC3)o1	.	-69*	?	.	.	11µM*
Cc1ccc2c(c1)S/C(=C\c1cccc[n+]1C)N2CCO	?	-97*	.	.	.	.
CCOc1ccc(NC(=O)C(=O)NCCc2ccccc2)cc1	.	4	-3%	-8%[46.1 µM]	.	-12%
Cc1noc(/C=C/N(C)C)c1S(=O)(=O)N1CCN(c2ccccc2)CC1	?	-86*	-11%	.	.	-7%
Cc1cccc(CSCCNC(=O)C2CCN(S(=O)(=O)Cc3ccccc3)CC2)c1	.	3	-1%	-29%[46.1 µM]	-17%[46.1 µM]	-11%
COc1ccc(C2C(=O)N(C3CCC(C)CC3)CC(=O)N2Cc2ccccc2Cl)cc1OC (stereo not drawn)	.	0	-3%	0%[46.1 µM]	.	-1%
Oc1ccccc1/C=N/NC(=S)NC1CC2C=CC1C2 (stereo not drawn)	-24%	?	-13%[7.34 µM]	?	?	-25%[7.34 µM]
COc1ccc(/C(C)=N/NC(=O)CNC(=O)/C=C\c2ccccc2)c(OC)c1	18%	-86*	.	.	.	.
Cc1ccccc1NC(=O)c1cc2c(C)nc3ccccc3c2o1	?	-83*	-6%	-23%	-8%[46.1 µM]	i
Nc1ccc(N2CCCCC2)cc1N1CCCCC1	?	-69*	?	?	?	.
CC(=O)C1=C(C)OC(N)=C(C#N)C1c1cc2cccc(C)c2nc1Cl (stereo not drawn)	13%	14	.	1%	15%	.
CN1CC[C@]23c4ccccc4N[C@H]1[C@]21CCN(C)[C@H]3Nc2ccccc21	-3%	-35	-10%	.	.	-19%
CCOc1ccc(CNC(=O)C2CCN(c3nnc(C)c4c(C)n(-c5ccc(C)cc5)nc34)CC2)cc1	13µM*	-74*	.	.	.	.
CCC1CN(CC(=O)NC(C)CO)Cc2cc(OC)ccc2O1 (stereo not drawn)	.	.	-5%	.	.	-16%
O=S(=O)(NCC1CCCO1)c1ccc(-c2ccc(S(=O)(=O)NCC3CCCO3)cc2)cc1 (stereo not drawn)	?	-93*	?	.	-38%[46.1 µM]	?
CC[n+]1c(/C=C/c2ccc(N(C)C)cc2)ccc2ccccc21	-20%[0.335 µM]	.	392%	9.2µM*	1.6µM*	301%
CC1(C)CC[C@]2(C(=O)O)C(O)C[C@@]3(C)C(=CCC4[C@@]5(C)CCC(O)C(C)(C)C5CC[C@@]43C)C2C1 (stereo partly drawn)	.	.	0%	.	.	i
COC(=O)c1ccccc1-c1cc(C)cc2c1OC(CNC(=O)c1ccn(C)n1)C2 (stereo not drawn)	.	.	-12%	.	.	-15%
CCc1ccc2[nH]c(=O)c(CN(Cc3ccc4c(c3)OCO4)Cc3nnnn3C3CCCC3)cc2c1	?	-4	?	8.2µM*	?	?
SMILES	HCV inh	HCMV antiviral	VACV Venus inh	LASV entry inh	Marburg entry inh	Vaccinia mCherry
COC(=O)C1=C(C(=O)OC)[C@]2([C@@H]3CCCCN[C@@H](Cc4ccccc4)C(=O)N3Cc3ccccc3)C=C[C@H]1O2	7.9µM*	-12	-20%	.	.	i
CCOC(=O)c1[nH]c(C)c(C(=O)OCC(=O)NCc2ccc(Cl)cc2)c1C	9%	1	.	.	.	.
COc1ccc(-c2noc(N(c3cccc(Cl)c3)c3nc(-c4ccc(OC)c(OC)c4)no3)n2)cc1OC	.	16	?	-4%[46.1 µM]	6%[46.1 µM]	?
C=CC(=O)N1C/C(=C/c2ccccc2)C(=O)/C(=C\c2ccccc2)C1	6.3µM*	-97*	8.9µM*	?	2.8µM*	?
CC(=O)c1ccc(NS(=O)(=O)c2ccc3[nH]c4c(c3c2)CCCC4)cc1	.	2	-18%	-3%[46.1 µM]	.	-24%
Cc1ccccc1OCCn1cc(C(=S)N2CCCC2)c2ccccc21	11µM*	-26	?	-3%	?	?
CCn1c(C)[n+](Cc2ccccc2)c2ccc(Cl)cc21	7%	-67*	-4%	.	-21%[46.1 µM]	-12%
CC(/C=N/n1c(-c2ccc(Cl)cc2)n[nH]c1=S)=C\c1ccco1	3%	94	-13%	-27%	-22%	-4%
Cc1cccc(C(=O)NC(NCCc2ccccc2)C(Cl)(Cl)Cl)c1 (stereo not drawn)	-21%	-71*	-11%	?	?	-11%
CC(C)C(NC(=O)C(C(C)C)N(C)C)C(=O)N(C)C(C(=O)N1CCCC1C(=O)N1CCCC1C(=O)NCc1ccccc1)C(C)C (stereo not drawn)	31%	-86*	?	?	?	?
C#CCN1C(C)=C(C(=O)OC)C(c2cccc([N+](=O)[O-])c2)C(C(=O)OCC)=C1C (stereo not drawn)	?	-29	-6%	?	14µM*	-11%
O=C(NCc1cccc(Cl)c1)C1CCCN(c2nn3cc(-c4ccc(F)cc4)nc3s2)C1 (stereo not drawn)	.	+	-26%	-6%[46.1 µM]	.	-23%
O=C(NCCc1nc2ccccc2n1Cc1c(F)cccc1Cl)c1ccco1	.	-21	-18%	2%[46.1 µM]	?	-16%
Cc1cc(C)nc(SCc2ccc(C(=O)N/N=C/c3ccc(C(=O)O)cc3)cc2)n1	-7%	16	-15%	9%	8%[46.1 µM]	-9%
O=C(CCCCCn1c(SCc2ccncc2)nc2ccccc2c1=O)NCc1ccco1	10µM*	-21	.	-2%	?	.
O=C1CC(N(CCc2ccccc2)C(=S)Nc2ccccc2)C(=O)N1c1ccccc1 (stereo not drawn)	-25%	-16	-23%	?	?	9%
O=C(Cc1nc(-c2ccc([N+](=O)[O-])cc2)cs1)Nc1ccccc1	-14%	-92*	.	-2%	4%	.
CCOc1ccccc1N(CC(=O)N1CCN(Cc2ccccc2)CC1)S(=O)(=O)c1ccccc1	.	-5	-21%	.	.	-14%
CCCCCCc1nc2ccccc2c(=O)n1NC(=O)c1c(O)c2c(n(CC(C)C)c1=O)CCCC2	19%	-93*	-4%	?	-3%[46.1 µM]	i
Cc1ccc(N2CCN(C(=O)C3CCC(CNS(=O)(=O)c4ccc(Br)s4)CC3)CC2C)cc1 (stereo not drawn)	.	-35	?	-10%[46.1 µM]	-4%[46.1 µM]	?
O=[N+]([O-])c1ccc(NCc2ccc(Cl)cc2)c2ccncc12	6.3µM*	-9	1%	-5%[46.1 µM]	?	-22%
CCCCOc1ccc(C(O)C(CN2CCCCC2)c2ccccc2)cc1 (stereo not drawn)	?	?	-9%	?	?	-10%
